Here are results for 21 compounds from PubChem BioAssay (NCATS).

SMILES strings stand for the structures. Values joined by “and” are separate entries in the source; they are usually repeats but may differ in a detail not shown here. Equal entries are not always repeated. Inconclusive results are not listed. The source holds several records for some structures; these can differ, active in one and inactive in another. Unmarked numbers belong to inactive results. Active and inactive are the calls of the source. Calls follow the shape of the dose curve; as a rule, active = well fitted curve in the direction sought with a large enough effect; inconclusive = small, poorly fitted or top-dose-only effect, or another doubt; inactive = no such curve, though single readings can be large; an effect the other way counts as inactive or inconclusive.

Assay [1] concerns HaCat. As to the kind of experiment: Cytotoxic Profiling of Annotated Libraries Using Quantitative High-Throughput Screening (AID 1296008). Also: nearly all actives have a fitted effect of over 60% in size. The conditions noted are these: Five cell lines viability, CellTiter-Glo ATP luminescence, 48-72 h; max response: stronger effect = lower value. Summed up: (§1)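 Cytotoxicity was measured as CellTiter-Glo ATP luminescence, read after 10 min at room temperature. Compound treatment of the cells lasted 48 or 72 hr at 37 degrees Celsius in a qHTS format.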
On the technique in general: ATP-based viability assays read luminescence as a measure of living cells.

Assay [2] deals with KB-3-1. Described as above. As to conditions: Five cell lines viability, CellTiter-Glo ATP luminescence, 48-72 h; max response: stronger effect = lower value. A digest of the protocol: as §1
Assay [3] has as its system MKL-1. As to the kind of experiment: qHTS assay to identify novel small-molecules to repurpose for Merkel cell carcinoma treatment (AID 1296009). Also: nearly all actives have a fitted effect of over 60% in size. The conditions noted are these: MCC and control cell lines, CellTiter-Glo viability, 72 h; series mostly up to 46 µM. A digest of the protocol:
(§2)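 Cell viability, measured as CellTiter-Glo luminescence, was normalized between DMSO and no-cell wells. The cells had been exposed to 8- or 11-point compound dilutions for 72 hr at 37 degree celsius.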
On the technique in general: In qHTS, concentration-response curves come from the screen itself.

The test system of assay [4] is UISO. The assay is described as above. As to conditions: MCC and control cell lines, CellTiter-Glo viability, 72 h; series mostly up to 46 µM. A digest of the protocol: as §2
The test system of assay [5] is WaGa. The description is as above. The conditions noted are these: MCC and control cell lines, CellTiter-Glo viability, 72 h; series mostly up to 46 µM. A digest of the protocol:
as §2

In assay [6] the test system is NIH3T3. As to the kind of experiment: Cytotoxic Profiling of Annotated Libraries Using Quantitative High-Throughput Screening (AID 1296008). Also: nearly all actives have a fitted effect of over 60% in size. The conditions noted are these: Five cell lines viability, CellTiter-Glo ATP luminescence, 48-72 h; max response: stronger effect = lower value. Summed up: as §1
Assay [7] deals with MCC-13. As to the kind of experiment: qHTS assay to identify novel small-molecules to repurpose for Merkel cell carcinoma treatment (AID 1296009). Also: nearly all actives have a fitted effect of over 60% in size. As to conditions: MCC and control cell lines, CellTiter-Glo viability, 72 h; series mostly up to 46 µM. Summed up:
as §2

The test system of assay [8] is MKL-2. Described as above. The conditions noted are these: MCC and control cell lines, CellTiter-Glo viability, 72 h; series mostly up to 46 µM. Summed up:
as §2

For assay [9], the system named is HeLa. As to the kind of experiment: Primary qHTS to identify gynecologic anti-cancer compounds using libraries of approved drugs and bioactive compounds (AID 1345084). Also: nearly all actives have a fitted effect of over 55% in size. As to conditions: Gynecologic cancer cell panel viability, ATPlite luminescence, 48 h; series mostly up to 57.5 µM. A digest of the protocol:
(§3)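 Cytotoxicity screen measuring ATP content by luciferase luminescence. Each compound is applied at five concentrations for 48 h at 37 C with 5% CO2.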

For assay [10], the system named is Hek293T. Described as above. The conditions noted are these: Gynecologic cancer cell panel viability, ATPlite luminescence, 48 h, control line for the selectivity index; series mostly up to 57.5 µM. Summed up: as §3
Assay [11] concerns JEG-3. The description is as above. The conditions noted are these: Gynecologic cancer cell panel viability, ATPlite luminescence, 48 h; series mostly up to 57.5 µM. Summed up: as §3
Assay [12] concerns OV90. The description is as above. The conditions noted are these: Gynecologic cancer cell panel viability, ATPlite luminescence, 48 h; series mostly up to 57.5 µM. A digest of the protocol:
as §3

The test system of assay [13] is HACAT. The assay is described as follows: qHTS assay to identify novel small-molecules to repurpose for Merkel cell carcinoma treatment (AID 1296009). Also: nearly all actives have a fitted effect of over 60% in size. The conditions noted are these: MCC and control cell lines, CellTiter-Glo viability, 72 h; series mostly up to 44.8 µM. A digest of the protocol:
as §2

Assay [14] has as its system MCC-26. The assay is described as above. The conditions noted are these: MCC and control cell lines, CellTiter-Glo viability, 72 h; series mostly up to 46 µM. Summed up: as §2
The test system of assay [15] is CAOV3. The assay is described as follows: Primary qHTS to identify gynecologic anti-cancer compounds using libraries of approved drugs and bioactive compounds (AID 1345084). Also: nearly all actives have a fitted effect of over 55% in size. As to conditions: Gynecologic cancer cell panel viability, ATPlite luminescence, 48 h; series mostly up to 57.5 µM. Summed up: as §3
For assay [16], the system named is C33A. Described as above. As to conditions: Gynecologic cancer cell panel viability, ATPlite luminescence, 48 h; series mostly up to 57.5 µM. A digest of the protocol:
as §3

Assay [17] has as its system CASKI. The description is as above. As to conditions: Gynecologic cancer cell panel viability, ATPlite luminescence, 48 h; series mostly up to 57.5 µM. A digest of the protocol:
as §3

Assay [18] relates to NIH3T3. The assay is described as follows: qHTS assay to identify novel small-molecules to repurpose for Merkel cell carcinoma treatment (AID 1296009). Also: nearly all actives have a fitted effect of over 60% in size. As to conditions: MCC and control cell lines, CellTiter-Glo viability, 72 h; at 44.8 µM (top of the series) unless noted. A digest of the protocol:
as §2

In assay [19] the test system is Es-2. The assay is described as follows: Primary qHTS to identify gynecologic anti-cancer compounds using libraries of approved drugs and bioactive compounds (AID 1345084). Also: nearly all actives have a fitted effect of over 55% in size. The conditions noted are these: Gynecologic cancer cell panel viability, ATPlite luminescence, 48 h; series mostly up to 57.5 µM. Summed up:
as §3
% is scaled to controls: 0 for no effect and ±100 for the full control effect; potency is read from the fitted curve at half-maximal effect.

On to `CN(c1ncccc1CNc1nc(Nc2ccc3c(c2)CC(=O)N3)ncc1C(F)(F)F)S(C)(=O)=O`, for which the Potency in assay [1] is 16600 nM (active); in assay [2], 7.43 µM (active); in [3], 9350 nM (active); in [4], 11800 nM (active); in assay [5], 8330 nM (active).

Consider `CC(C)c1cc(-c2n[nH]c(=O)n2-c2ccc3c(ccn3C)c2)c(O)cc1O`, for which the Potency in [1] is 65.1 nM (active); in [6], 105 nM (active) and 116 nM (active); in [7] it was 132 nM (active); in [4], 372 nM (active); in assay [10], 316 nM (active); in assay [12], 2510 nM (active). Besides, the Potency result in assay [8], in assay [9] and in assay [11] was “inactive” each time.

Take `CN1CCN(c2cc(C(=O)Nc3ccc4c(c3)-c3c(c(C(N)=O)nn3-c3ccc(F)cc3)CC4)c(Cl)cn2)CC1`: the result in assay [1] was inactive. Also, the Potency result in [13], in assay [7], in assay [14], in [4] and in assay [5] was “inactive” in each case. For the same compound, the Potency in assay [3] and in assay [8] was 26400 nM (active) in each case.

Turning to `O=c1[nH]nc(Sc2ncc([N+](=O)[O-])s2)n1-c1ccc2c(c1)OCCO2`, the Potency is 18700 nM (active) in assay [1]; 8.33 µM (active) in [6]; 11800 nM (active) in [7]; 10500 nM (active) in assay [14]; 3720 nM (active) in [3]; 5260 nM (active) in assay [8]. Moreover, the Potency in [4] was 7430 nM (active); in [5], 5260 nM (active).

Turning to `COC(=O)[C@]12CCC(C)(C)C[C@@H]1[C@@H]1C(=O)C=C3[C@@]4(C)C=C(C#N)C(=O)C(C)(C)[C@@H]4CC[C@@]3(C)[C@]1(C)CC2`, the Potency in [1] is 4180 nM (active); in [2], 1.18 µM (active). Also, the Potency result in assay [14] and in assay [3] was “inactive” in each case.

Take `Cc1ccc(-c2ncn(-c3ccc(Nc4nccc(-c5cccc(N6CCOCC6)c5)n4)cc3)n2)cn1`: the Potency in assay [1] is 418 nM (active); in assay [2], 0.209 µM (active); in [7], 526 nM (active); in [14], 264 nM (active); in assay [3], 235 nM (active); in [8], 52.6 nM (active).

With `CN[C@H]1CCc2cc(OC)c(OC)c(OC)c2-c2ccc(OC)c(=O)cc21`, in assay [1], the max response was -10.1%. Also, the Potency was 3.7 nM (active) and 46.1 nM (active) in assay [2]; 20.9 nM (active) in assay [7].

Take `CCN1CCN(CC(=O)Nc2ccc(-c3cccc4c(=O)cc(N5CCOCC5)oc34)c3sc4ccccc4c23)CC1`: the Potency is 935 nM (active) in assay [1] and 1.05 µM (active) in assay [6].

Regarding `CS(=O)(=O)N1CCN(Cc2cc3nc(-c4cccc5[nH]ncc45)nc(N4CCOCC4)c3s2)CC1`, the Potency in assay [1] was 29.6 nM (active); in assay [6] it was 296 nM (active) and 1.3 µM (active); in assay [4] it was 1320 nM (active); in assay [9], 3550 nM (active); in assay [10], 2510 nM (active). For the same compound, the Potency result in assay [7] and in assay [15] was “inactive” in each case.

Take `COC(=O)C[C@](O)(CCCC(C)(C)O)C(=O)O[C@@H]1C(OC)=C[C@]23CCCN2CCc2cc4c(cc2[C@H]13)OCO4`: the outcome in assay [1] was inactive. Also, in [6], the max response is 2.2%. For the same compound, the Potency entry in assay [13], in assay [7], in assay [14], in [3], in assay [8] and in assay [4] was “inactive” throughout. The Potency result in assay [5] was “inactive”.

Turning to `CCN(CC)CCCCNc1ncc2cc(-c3cc(OC)cc(OC)c3)c(NC(=O)NC(C)(C)C)nc2n1`, the max response in assay [2] was -22.2%. Further, the Potency entry in assay [7], in [14], in assay [3], in assay [8] and in assay [5] was “inactive” in each case.

As for `CC(C)(C)NC(=O)[C@H]1CN(Cc2cccnc2)CCN1C[C@@H](O)C[C@@H](Cc1ccccc1)C(=O)N[C@H]1c2ccccc2C[C@H]1O`, the max response in assay [2] is -44.5%. Moreover, the Potency result in assay [7], in assay [14], in assay [3], in [4] and in assay [5] was “inactive” in each case.

Regarding `Cn1cncc1[C@@](N)(c1ccc(Cl)cc1)c1ccc2c(c1)c(-c1cccc(Cl)c1)cc(=O)n2C`, the Potency in assay [2] was 14.8 µM (active); in assay [3], 4690 nM (active); in assay [8], 3720 nM (active); in [5], 935 nM (active). In [14], the Potency entry was “inactive”.

For `O=C(O)c1ccc2cc(-c3ccc(O)c(C45CC6CC(CC(C6)C4)C5)c3)ccc2c1`, the max response in assay [2] was 7.83%. Besides, the Potency is 1.66 µM (active) in assay [6]; 2640 nM (active) in assay [7]; 2960 nM (active) in assay [14]; 2350 nM (active) in [3]; 1180 nM (active) in [4]; 2350 nM (active) in [5].

As to `Cn1c2ccccc2c2c3c(c4c5ccccc5n(CCC#N)c4c21)CNC3=O`, the max response was 4.23% and -14.5% in [2]; -14.2% in [6]. The Potency in assay [6] is 10.5 µM (active); in [4], 2090 nM (active); in [5], 6620 nM (active). For the same compound, the Potency result in [16], in assay [17], in assay [9], in assay [10], in assay [11] and in assay [12] was “inactive” each time.

On to `Nc1ccc(S(=O)(=O)Nc2ncccn2)cc1`, for which the Potency result in assay [13], in assay [7], in assay [14], in assay [3], in assay [8] and in [4] was “inactive” in each case. Moreover, the Potency result in assay [5] is “inactive”. Moreover, the result in [18] was inactive.

As for `Nc1ccc(C(=O)c2cc3c(ccc4ccccc43)[nH]2)cc1`, the figures for the Potency in assay [2] and in assay [5] were 4.18 µM (active) and 8330 nM (active), respectively. Moreover, in [14], the Potency result is “inactive”.

With `O=c1[nH]c(=O)n(C2CCCO2)cc1F` (stereo unspecified), the compound was called inactive in [2]. Further, the Potency entry in [7], in [14], in assay [3], in assay [8] and in assay [4] was “inactive” in each case.

Regarding `CCCCOc1c(C(=O)c2c(F)cc(C)cc2F)cnc2n[nH]cc12`, the call in [2] was inactive. In addition, the Potency in assay [6] is 16.6 µM (active); in [9], 8910 nM (active). The Potency entry in assay [7], in assay [14], in assay [3], in assay [8], in assay [5] and in assay [16] was “inactive” throughout. Also, the Potency entry in assay [17] and in assay [11] was “inactive” each time.

For the compound `COC(=O)C1=C(C)NC(C)=C(C(=O)OCCN2CCN(C(c3ccccc3)c3ccccc3)CC2)C1c1cccc([N+](=O)[O-])c1` (stereo unspecified), the max response in assay [2] was -4.82%. In addition, the Potency result in [14], in [17], in [19], in assay [9], in assay [10] and in [11] was “inactive” each time. The Potency entry in assay [12] is “inactive”.

Consider `O=C(NC1CCNCC1)c1[nH]ncc1NC(=O)c1c(Cl)cccc1Cl`, for which the Potency in assay [6] is 13.2 µM (active); in [3] it was 372 nM (active); in [8] it was 833 nM (active); in assay [4] it was 1320 nM (active).
